Source: PubChem BioAssay (NCI)
This is part of a sample that, as a whole, favours compounds with a hit. Of some 83,000 tested, about 20% had one in any assay.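 A percent growth of 40 corresponds to 60% growth inhibition; 0 means no net growth; -100 means all cells died. Active threshold: below 10.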

Legend:
Test in all cases: NCI-60 one-dose screen, 48 h (100 = growth as untreated, 0 = no growth, -100 = all killed)
[1] = test system: NCI-H23 lung; settings: 10 µM unless noted
[2] = test system: NCI-H226 lung; settings: 10 µM unless noted
[3] = test system: DU-145 prostate; settings: 10 µM unless noted
[4] = test system: MDA-MB-231 breast; settings: 10 µM unless noted
[5] = test system: SF-268 CNS; settings: 10 µM unless noted
[6] = test system: M14 melanoma; settings: 10 µM unless noted
[7] = test system: HCT-15 colon; settings: 10 µM
[8] = test system: HT29 colon; settings: 10 µM unless noted
[9] = test system: PC-3 prostate; settings: 10 µM unless noted
[10] = test system: UACC-62 melanoma; settings: 10 µM unless noted
[11] = test system: SK-MEL-28 melanoma; settings: 10 µM unless noted
[12] = test system: OVCAR-8 ovarian; settings: 10 µM unless noted
[13] = test system: OVCAR-5 ovarian; settings: 10 µM unless noted
[14] = test system: SK-OV-3 ovarian; settings: 10 µM unless noted
[15] = test system: OVCAR-3 ovarian; settings: 10 µM unless noted
[16] = test system: NCI/ADR-RES ovarian; settings: 10 µM unless noted
[17] = test system: SW-620 colon; settings: 10 µM unless noted
[18] = test system: MCF7 breast; settings: 10 µM unless noted
[19] = test system: KM12 colon; settings: 10 µM unless noted
[20] = test system: LOX IMVI melanoma; settings: 10 µM unless noted

Measured: growth

CC(=O)C1CCC2C3CC=C4CC(OC(=O)Cc5ccc(N(CCCl)CCCl)cc5)CCC4(C)C3CCC12C (centres undefined)
inactive: [1] 96.6% | [2] 94.6% | [3] 86% | [4] 112% | [5] 93.7% | [6] 97.4% | [7] 99.5% | [8] 83.2% | [9] 86.2% | [10] 91.4% | [11] 107% | [12] 103% | [13] 107% | [14] 112% | [15] 99.6% | [16] 96.2% | [17] 101% | [18] 106% | [19] 106%

O=C1NC(=O)C(O)(C2(O)C(=O)NC(=O)NC2=O)C(=O)N1
inactive: [1] 103% | [2] 99.5% | [3] 109% | [4] 91.2% | [5] 91.6% | [6] 105% | [7] 107% | [8] 104% | [9] 89.2% | [10] 87.2% | [20] 91.9% | [11] 109% | [12] 109% | [13] 88.1% | [14] 111% | [15] 115% | [16] 92.7% | [17] 96.4% | [18] 138% | [19] 100%

O=C(Nc1ccc(S(=O)(=O)F)cc1)Oc1ccccc1
inactive: [1] 97.8% | [2] 99.5% | [3] 103% | [4] 104% | [5] 102% | [6] 110% | [7] 104% | [8] 102% | [9] 93.4% | [10] 97.5% | [20] 95.1% | [11] 99.2% | [12] 101% | [13] 102% | [14] 102% | [15] 105% | [16] 103% | [17] 97% | [18] 91.6% | [19] 102%
